# Data taken from PubChem BioAssay AID1903 (Southern Research Specialized Biocontainment Screening …, 2009).
# In all, about 310,000 compounds went through this assay and about 1,200 (0.39%) were called active. Not all results are given here. Measured potencies and affinities stand elsewhere. Values without a mark were called inactive. The rule behind the calls is not given here.
# Target: Large T antigen (Simian virus 40) (UniProt P03070)
# Assay: TAg ATPase/helicase activity blockers – biochemical (AID 1903)
# Settings: SV40 large T antigen ATPase/helicase inhibition assay; at 20 µM; active compounds read high
# Large T antigen (Simian virus 40), sequence (P03070 whole entry, looked up): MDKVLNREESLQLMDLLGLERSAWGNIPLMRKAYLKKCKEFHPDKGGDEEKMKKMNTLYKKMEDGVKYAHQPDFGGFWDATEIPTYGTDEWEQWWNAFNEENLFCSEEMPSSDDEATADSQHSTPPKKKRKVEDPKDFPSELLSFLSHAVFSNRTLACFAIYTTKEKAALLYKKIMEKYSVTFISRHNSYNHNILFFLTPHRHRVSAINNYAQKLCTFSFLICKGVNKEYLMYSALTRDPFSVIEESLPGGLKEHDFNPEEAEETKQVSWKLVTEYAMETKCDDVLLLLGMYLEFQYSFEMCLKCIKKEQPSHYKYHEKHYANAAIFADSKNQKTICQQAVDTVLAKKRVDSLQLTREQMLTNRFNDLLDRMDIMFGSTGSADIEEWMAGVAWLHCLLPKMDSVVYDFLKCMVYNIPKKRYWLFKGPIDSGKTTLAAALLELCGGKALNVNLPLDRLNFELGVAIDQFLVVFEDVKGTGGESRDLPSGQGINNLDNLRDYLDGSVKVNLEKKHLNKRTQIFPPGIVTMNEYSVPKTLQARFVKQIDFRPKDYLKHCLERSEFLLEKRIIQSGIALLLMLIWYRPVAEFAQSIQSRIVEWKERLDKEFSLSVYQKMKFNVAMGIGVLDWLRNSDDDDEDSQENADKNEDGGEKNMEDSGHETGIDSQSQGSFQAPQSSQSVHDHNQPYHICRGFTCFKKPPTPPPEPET
row,SMILES,inhibition
1,COc1ccc(-c2noc(N3CCC(C(=O)NCCCN4CCCCC4)CC3)n2)cc1,11.4%
2,C/C(=N\NC(=O)c1c(Cl)c(C)nn1C)c1cccc(NC(=O)c2cccc(F)c2)c1,27.2%
3,O=C(Cc1ccccc1)NCC(=O)N/N=C/c1cccnc1,12.9%
4,O=C1Nc2ccc(S(=O)(=O)N3CCOCC3)c3cccc1c23,3.61%
5,CCOC(=O)C1=C(C)NC(=O)C(C(N)=O)C12CCCCC2 (stereo unspecified),4.24%
6,CN(CCc1ccccn1)C(=O)CCC1CCCN(C(=O)CN2CCCCCC2)C1 (stereo unspecified),16.4%
7,Cc1cccc(Nc2nc3c(S(=O)(=O)c4ccccc4)nnn3c3ccccc23)c1,8.95%
8,CCCN1C(=O)/C(=N\OCC(=O)NC23CC4CC(CC(C4)C2)C3)c2ccccc21,19.7%
9,COc1ccc(C2CC(=O)c3cnc(N4CCc5ccccc54)nc3C2)cc1OC (stereo unspecified),6.12%
10,CCOC(=O)C(CC)n1nc(C)n2c(cc3sccc32)c1=O (stereo unspecified),9.17%
11,Cc1cc(N)ccc1-n1c(C)ccc1C,15.8%
12,Cc1cc(N)ccc1N1CCCC1,11.3%
13,Cc1ccc(CNC(C)(C)CO)cc1,1.14%
14,Cc1nc(-c2ccccc2O)n(S(=O)(=O)N(C)C)n1,12.3%
15,CCN(CC(=O)Nc1ccc(NC(C)=O)cc1)C(=O)c1ccc(NC2CC2)c([N+](=O)[O-])c1,9.29%
16,CCN(C(=O)c1ccc(Cl)c([N+](=O)[O-])c1)c1ccccc1,4.72%
17,COCCNC(=O)C(=O)c1cc(C)n(-c2ccc([N+](=O)[O-])cc2)c1C,3.94%
18,CCN1C(=O)c2ccccc2Sc2ccc(C(=O)NCCCN3CCCCC3)cc21,10.1%
19,CCc1nnc(NC(=O)COc2ccc(N(C)S(=O)(=O)c3ccc(C)cc3)cc2)s1,4.23%
20,C=CCOc1cccc(CNCc2ccncc2)c1,8.06%
21,Oc1ccc(NCc2cccc(OCc3ccc(F)cc3)c2)cc1,29.3%
22,C=CCOc1ccc(CNc2ccc3[nH]c(=O)[nH]c3c2)cc1OC,13.7%
23,Fc1ccc(CNc2ccc(CNc3ncn[nH]3)cc2)cc1,19.6%
24,C=CCOc1cccc(CNc2cccc(C(=O)O)c2)c1,15.2%

row,SMILES,inhibition
1,C=CCOc1ccc(CNc2ccc(NC(=O)CCC)cc2)cc1OCC,18.3%
2,CNC(=O)COc1coc(CN2CCN(c3ccc(OC)cc3)CC2)cc1=O,21.7%
3,COc1ccc(-n2ccnc2SCC(=O)Nc2ccccc2)cc1,15%
4,CC(=O)c1ccc(N2CCN(C(=O)Cc3cccs3)CC2)cc1,1.64%
5,Cc1ccc2nc(C)c(C)nc2c1N,17.3%
6,Cc1ccc2cccnc2c1N,5.53%
7,Cc1cccc(-c2nnc(NC(=O)c3ccco3)s2)c1,8.94%
8,CN(c1ccc(F)cc1)S(=O)(=O)c1ccc2[nH]cc(C(=O)O)c(=O)c2c1,5.14%
9,COc1cccc(C(=O)Nc2c3c(nn2-c2ccc([N+](=O)[O-])cc2)CS(=O)(=O)C3)c1,3.72%
10,CCN(CC)S(=O)(=O)c1cccc(NC(=O)CSc2nnc(N)s2)c1,2.59%
11,CCN(CC)C(=O)CSc1nc2ccc(NC(=O)CSc3nnc(N)s3)cc2s1,5.67%
12,Cc1cccc(OCC(=O)NNC(=O)CCc2ccccc2)c1,15.5%
13,Nc1ccc(S(=O)(=O)NNC(=O)C(=O)NNc2ccccn2)cc1,11.5%
14,Cn1c(=O)c2c(nc(N3CCOCC3)n2CCSc2ncccn2)n(C)c1=O,12.4%
15,COc1ccc(N=Cc2c(O)n(-c3cccc(C)n3)c(=O)c3ccccc23)c(OC)c1,13.7%
16,COc1cccc(N=Cc2c(O)n(-c3cccc(C)n3)c(=O)c3ccccc23)c1,18%
17,COc1ccccc1N=Cc1c(C)[nH]n(-c2ccc(C)cc2C)c1=O,27.4%
18,COc1cc(SC#N)ccc1N=Cc1c(C)[nH]n(-c2ccc(C)c(C)c2)c1=O,35.9%
19,COc1cc(SC#N)ccc1N=Cc1c(C)[nH]n(-c2ccc(Cl)cc2)c1=O,17.5%
20,COc1cc(S(=O)(=O)Nc2ccc(C)cc2)ccc1N=Cc1c(C)[nH]n(-c2ccc(C)cc2)c1=O,2.78%
21,CCON1C(=O)CN(C(=O)OC)C1c1ccc(Cl)cc1Cl (stereo unspecified),19.9%
22,Cc1ccccc1NC(=O)Cn1nnc2sc3c(c2c1=O)CC(C)(C)OC3,7.47%
23,O=C(Nc1ccc(S(=O)(=O)N2CCCCC2)cc1)C1CC(=O)N(Cc2ccccc2)C1 (stereo unspecified),16.5%
24,CSC1=NCCCN1C(=O)c1c(-c2ccccc2Cl)noc1C,10.2%

row,SMILES,inhibition
1,O=C(O)C1CCCC[C@H]1C(=O)Nc1ncc([N+](=O)[O-])s1 (stereo partly specified),3.81%
2,COc1ccc(CCNC(=S)Nc2ccc(C(C)C)cc2)cc1,13.7%
3,CC(/C=C1\SC(=S)N(CC(=O)O)C1=O)=C\c1ccccc1,19.5%
4,CC(=C\c1ccccc1)/C=C1/SC(=S)N(CCC(=O)O)C1=O,0.31%
5,Cc1ccc(-c2n[nH]c(=S)n2C)cc1,14.5%
6,Cc1ccc(S(=O)(=O)c2c(C)nn(-c3ccccc3)c2OC(=O)c2ccc(Br)o2)cc1,6.66%
7,O=C(Nc1nc2ccccc2n1Cc1ccccc1)c1ccco1,-0.22%
8,CCCCC/C(=N\NC(=O)CCC(=O)NCc1ccccc1)c1ccccc1,-0.61%
9,CCC/C(=N\NC(=O)CCC(=O)NCc1ccccc1)c1ccccc1,8.82%
10,Cc1ccc(-c2nc(CSCC(=O)NCCCN3CCOCC3)c(C)o2)cc1,26.4%
11,CN(C)c1ccc(C2OC(=O)C3(CCCC3)C(=O)C2(C)C)cc1 (stereo unspecified),1.45%
12,COc1cc(C(=O)OCCN2CCOCC2)ccc1O,25.1%
13,COc1cc(C(=O)OCCCN2CCOCC2)ccc1O,30.9%
14,COCCOc1ccc(C(F)(F)F)cc1NC(=O)c1ccc(C(F)(F)F)cc1,2.65%
15,C=C(c1ccc(O)cc1)c1ccc(O)cc1,12.5%
16,Oc1ccc(Oc2ccc(Oc3ccc(O)cc3)cc2)cc1,11.2%
17,COc1ccc2[nH]c(C(=O)NCCc3ccccc3)cc2c1,6.64%
18,O=C(CCCOc1ccccc1)N1CCN(c2ccc(F)cc2)CC1,0.74%
19,CCOC(=O)N1CCN(c2ccc([N+](=O)[O-])cc2)CC1,5.56%
20,O=C(CCCOc1ccccc1)N1CCN(c2ccccc2)CC1,-0.15%
21,Cc1ccc(OCCC(=O)OCC(=O)N2CCN(S(=O)(=O)c3ccc(Cl)cc3)CC2)cc1,30.2%
22,CCOC(=O)N1CCN(c2ccc(Cl)cc2)CC1,24.6%
23,Cc1ccc(OCCC(=O)OCC(=O)N2CCN(S(=O)(=O)c3ccc(C)cc3)CC2)cc1,10.3%
24,O=C(CCSc1ccc(Cl)cc1)N1CCOCC1,23.4%

row,SMILES,inhibition
1,O=C(CCSc1ccccc1)N1CCN(c2ccccc2)CC1,8.73%
2,COc1ccc(OC)c(CCNC(=O)c2ccc3c(c2)N(Cc2ccccc2)CCS3)c1,-0.13%
3,O=C(CNC(=O)c1cccc(F)c1)OCC(=O)N1CCCc2ccccc21,7.9%
4,Cc1ccc(NS(=O)(=O)c2ccc(CCC(=O)NCCCOC(C)C)cc2)cc1,5.53%
5,COc1ccc(S(=O)(=O)c2nnn(-c3cccc(OC)c3)c2N)cc1,22.2%
6,O=[N+]([O-])c1ccc(-n2cccc2/C=N/Nc2nc(N3CCCCC3)nc(N3CCCCC3)n2)cc1,9.66%
7,O=C(CNC(=O)c1ccccc1F)OCC(=O)N1CCCCC1,7.93%
8,Cc1cc(C)c(S(=O)(=O)c2ccccc2C)c(N(C)C)n1,21.5%
9,COc1cc(/C=C2\SC(=S)N(CCC(=O)Nc3ccc(O)cc3)C2=O)cc(OC)c1OC,5.27%
10,O=C(Nc1ccc2c(c1)OCO2)c1ccc(NC2CC2)c([N+](=O)[O-])c1,12.5%
11,CCn1c(-c2nn(-c3ccccc3)ccc2=O)n[nH]c1=S,9.69%
12,COc1ccc(NS(=O)(=O)c2cccc(C(=O)NCC(c3ccccc3OC)N3CCCC3)c2)cc1 (stereo unspecified),5.32%
13,COc1ccc(C(=O)NCC(=O)N2CCN(c3ccc(Cl)cc3)CC2)cc1,10.9%
14,COc1ccc(N2CCN(C(=O)COC(=O)CCOc3ccc(C)cc3)CC2)cc1,10.6%
15,O=C(C1CC1)N1CCN(c2ccc(F)cc2)CC1,2.25%
16,COc1ccc(OCC(=O)N2CCN(c3cccc(C(F)(F)F)c3)CC2)cc1,17%
17,COc1cc(OC)cc(C(=O)NCC(=O)N2CCCCC2)c1,4.74%
18,Cc1ccc(OCCCC(=O)N2CCOCC2)cc1,0.37%
19,O=C(COc1cccc(C(F)(F)F)c1)N1CCN(c2ccccc2O)CC1,22.7%
20,O=C(C1CC1)N1CCN(c2ccc([N+](=O)[O-])cc2)CC1,12.1%
21,c1ccc(Nc2nc(-c3ccccc3)ns2)cc1,-2.89%
22,CSc1nnc2c(n1)OC(c1cccn1C)N(C(C)=O)c1ccccc1-2 (stereo unspecified),15.3%
23,Cn1cnc(S(=O)(=O)NCc2ccccc2)c1,6.21%
24,Cc1ccc(C(=O)Nc2ccc(S(=O)(=O)N3CCOCC3)cc2)cc1C,0.36%
